From PubChem BioAssay (NCATS)
Records with an inconclusive call do not appear. Active and inactive are the calls of the source. The call rests on the fitted dose curve; in most records, active means well fitted curve in the direction sought with a large enough effect; inconclusive means small, poorly fitted or top-dose-only effect, or another doubt; inactive means no such curve, though single readings can be large or run the other way.

Biological target: Ferritin light chain (Equus caballus) (UniProt P02791)
Sequence (P02791 2-175 limits assumed): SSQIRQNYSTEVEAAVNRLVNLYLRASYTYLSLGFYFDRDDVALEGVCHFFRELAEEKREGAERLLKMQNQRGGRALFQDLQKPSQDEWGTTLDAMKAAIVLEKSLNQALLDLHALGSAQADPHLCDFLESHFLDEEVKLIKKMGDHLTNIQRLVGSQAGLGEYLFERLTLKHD
Assay: qHTS Validation Assay for Identification of Novel General Anesthetics (AID 2323)
Conditions: horse apoferritin, anesthetic-site fluorescent probe displacement; series mostly up to 76.9 µM; activity change, negative = inhibition: at the top concentration
Outline: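 Normalized fluorescence response, scaled between free 1-AMA and 1-AMA/apoferritin complex, fitted to a four-parameter Hill equation for concentration-effect values. Binding mix: 10 uM horse-spleen apoferritin, 50% saturated 1-AMA in PBS; read 380/535 nm after 10 min.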
On the % scale 0 is the no-effect control and ±100 the full control effect; potency means the concentration at half of the fitted maximal effect.

| Compound | activity change, negative = inhibition | Potency |
| --- | --- | --- |
| C=CC(N)CCC(=O)O (centres undefined) | -3.02% (inactive) | – |
| O=C(O)c1cc(=O)c2c(Cl)cc(Cl)cc2[nH]1 | 11.7% (inactive) | – |
| c1ccc(-c2ccccn2)nc1 | -0.962% (inactive) | – |
| CN1CCC[C@H]1c1cccnc1 | -4.55% (inactive) | – |
| O=c1[nH]c2cc([N+](=O)[O-])c([N+](=O)[O-])cc2[nH]c1=O | -14.9% (inactive) | – |
| CO/N=C(\C(=O)N[C@@H]1C(=O)N2C(C(=O)O)=C(COC(C)=O)CS[C@H]12)c1csc(N)n1 (stereo in doubt) | -1.96% (inactive) | – |
| Cc1ccc(C(=O)O[C@H](C(=O)O)[C@@H](OC(=O)c2ccc(C)cc2)C(=O)O)cc1 (tested in a mixture with another compound) | -2.76% (inactive) | – |
| CC1(C)CCC=[N+]1[O-] | -2.74% (inactive) | – |
| NCCCCC(=O)O | -0.656% (inactive) | – |
| S=C(S)OC1CC2CC1C1CCCC21 (centres undefined) | – | 17.8 µM (active) |
| O=C(O)CC1CCCc2ccccc2C1O (centres undefined) | -1.48% (inactive) | – |
| O=C(O)CNC(=O)C(CS)Cc1ccccc1 (centres undefined) | -8.08% (inactive) | – |
| NCCCCCCCCCCN | -1.85% (inactive) | – |
| NCCSSCCN | -4.32% (inactive) | – |
| CN1C2CCC1CC(OC(=O)C(O)c1ccccc1)C2 (centres undefined) | -11.6% (inactive) | – |
| Cn1c(=O)c2[nH]c(-c3ccccc3)nc2n(C)c1=O | 322% (inactive) | – |
| CC1CN(S(=O)(=O)c2cccc3cnccc23)CCN1 (centres undefined) | -2.58% (inactive) | – |
| N=C(N)SCCc1ccc(CCSC(=N)N)cc1 | -8.88% (inactive) | – |
| CN[C@H](CC(C)C)C(=O)N[C@H]1C(=O)N[C@@H](CC(N)=O)C(=O)N[C@H]2C(=O)N[C@H]3C(=O)N[C@H](C(=O)N[C@H](C(=O)O)c4cc(O)cc(O)c4-c4cc3ccc4O)[C@H](O)c3ccc(c(Cl)c3)Oc3cc2cc(c3O[C@@H]2O[C@H](CO)[C@@H](O)[C@H](O)[C@H]2O[C@H]2C[C@](C)(N)[C@H](O)[C@H](C)O2)Oc2ccc(cc2Cl)[C@H]1O | -6.91% (inactive) | – |
